The results in this text go back to PubChem BioAssay (NCATS).

Results filed as inconclusive are left out. Active and inactive are the calls of the source. Calls come from the whole dose curve; as a rule, active = well fitted inhibition curve with a large enough effect; inconclusive = small, poorly fitted or top-dose-only effect; inactive = no such curve, though single readings can be large or run the other way.
Potency is the fitted concentration of half-maximal effect.

A short description of this experiment: BET inhibitor-based combinations targeting novel dependencies in MECOM-rearranged (r) AML: SET-2 cell line (AID 2202231). Note: nearly all actives have a fitted effect of over 35% in size. Particulars: SET-2 AML cells viability, CellTiter-Glo luminescence, 48 h; viability: hits give low values, series mostly up to about 46 µM. An excerpt:
Ecotropic viral insertion site 1 (EVI1) is located on chromosome 3q26.2 as part of the MECOM (MDS and EVI1 complex) locus. Under normal hematopoiesis, EVI1 is a regulator of hematopoietic stem cell maintenance and self-renewal and EVI1 levels decrease as the cells differentiate. In approximately 5-10% of de novo acute myeloid leukemia (AML) EVI1 is aberrantly expressed, including Chromosomal inv(3)(q21;q26.2) or t(3;3)(q21;q26.2) alterations (MECOM-r) that account for about 50% of AML with EVI1 overexpression 31. AMLs with high levels of EVI1 have a poor prognosis and an overall survival time averaging between 10-14 months. EVI1 overexpression confers resistance in leukemia cells, highlighting the need to develop new targeted therapies for EVI1 overexpressing AMLs.
Here, we performed an unbiased chemical drug screening by evaluating the single agent activity of a collection of 2,480 oncology-focused, approved and investigational drugs (NCATS Mechanism Interrogation Plates, MIPE v5.0) against a panel of seven AML cell lines. These included four MECOM-r cell-lines (AML-191, AML-194, UCSD-AML1 and HNT-34) and three non-MECOM-r AMLs (MV4-11, OCI-AML3 and SET-2). Exploiting the mechanistic redundancy built in the library, we identified target-level sensitivities in MECOM-r AML cells and relative activity as compared to other AML subtypes.
A collection of 2480 mechanistically annotated dugs (MIPE v5.0) was used to screen four 3q26.2 rearranged AML cell lines and three non-3q26.2 rearranged AML cell lines. This library purposely exploits redundancy by including multiple inhibitors of key onco-targets, while simultaneously encompassing mechanistic diversity, targeting more than 800 distinct mechanisms of action. Briefly, cells were seeded in 5 uL of growth media using a Multidrop Combi dispenser into 1536 well white polystyrene tissue culture treated plates (Corning) at a density of 500cells/well. For each cell-line, for each of the 2480 drugs in MIPE v5.0 library, an 11-point dose curve was generated via a 1536 pin-tool. Plates were incubated for 48 hr at standard incubator conditions, covered by a stainless steel gasketed lid to prevent evaporation. Cell viability was determined by luminescence based, Cell Titer Glo assay (Promega). In detail, 3 uL of Cell Titer Glo were added to each well and plates were incubated at room temperature for 15 min with a stainless-steel lid in place. Luminescence readings were taken using a Viewlux (PerkinElmer) with a 2 s exposure time per plate. Compound dose-response curves were normalized to DMSO and empty well controls on each plate. Quantitative drug activity data from dose-response curves was determined utilizing area Under the Curve (AUC) and Z-transformed AUC (Z-AUC, a mean-centering transformation applied to each individual cell-line screened).
For the molecule `Nc1cc(C(Cl)=C(Cl)Cl)c(S(N)(=O)=O)cc1S(N)(=O)=O`, the viability is 111% (inactive). For `Oc1c(Cl)cc(Cl)c2cccnc12`, the Potency was 8.33 µM (active). As to `COc1ccc(-c2oc3c(CC=C(C)C)c(O)cc(O)c3c(=O)c2O)cc1`, the viability was 97% (inactive). Take `O=C(/C=C\n1cnc(-c2cc(C(F)(F)F)cc(C(F)(F)F)c2)n1)NNc1cnccn1`: the Potency was 0.742 µM (active). `NS(=O)(=O)NCCNc1nonc1C(=Nc1ccc(F)c(Br)c1)NO`: the viability was 106% (inactive). For `O=[N+]([O-])c1ccc(Nc2ccccc2-c2ccccc2)c2nonc12`, the Potency was 20.9 µM (active). The same measure, in the same setting: for `CC(C)C[C@H](NC(=O)CNC(=O)c1cc(Cl)ccc1Cl)B1OC(=O)CC(CC(=O)O)(C(=O)O)O1` (stereo not given in full) the value was 0.118 µM (active). Consider `C[C@]12C=CC(=O)C=C1CC[C@@H]1[C@@H]2[C@@H](O)C[C@@]2(C)[C@H]1CC[C@]2(O)C(=O)CO`, for which the viability is 103% (inactive). With `Cc1cccc(CC(=O)N2CCc3c2ccc(-c2cn(C)c4ncnc(N)c24)c3F)n1`, the Potency was 5.9 µM (active). On to `COc1ccc(C2CC(c3ccccc3)=NN2c2ccc(S(N)(=O)=O)cc2)cc1` (stereo not given), for which the viability is 112% (inactive). Regarding `COc1ccc2c(c1)CC[C@@H](CN(C)CC(=O)O)[C@H]2c1ccccc1`, the viability was 116% (inactive). With `CN(C)CC/C=C1/c2ccccc2COc2ccc(CC(=O)O)cc21`, the viability is 121% (inactive). As to `CCCCOc1ccc(C(=O)Nc2ccc(F)cc2F)cc1`, the viability is 103% (inactive). Same read-out and setting: for `O=c1ccn([C@@H]2O[C@H](CO)[C@H](O)[C@@H]2F)c(=O)[nH]1` the value was 107% (inactive); for `CC(C)NC(=O)N1CC[C@H](N=C2Nc3cc(F)ccc3N(CC(F)F)c3ccc(Cl)cc32)C1`, 109% (inactive); for `CC(=O)[C@H]1CC[C@H]2[C@@H]3CC=C4C[C@@H](O)CC[C@]4(C)[C@H]3CC[C@]12C`, 112% (inactive).

On to `CC(C)(Oc1ccc(C2CC2(Cl)Cl)cc1)C(=O)O` (stereo not given), for which the viability is 114% (inactive). Regarding `COc1cc2c(Oc3ccc(-c4cnc(Nc5ccc(F)cc5)n(C)c4=O)cc3F)ccnc2cc1OCCCN1CCOCC1`, the Potency was 20.9 µM (active). On to `NC(=O)c1ccc(N(C(N)=O)c2c(F)cccc2F)nc1-c1ccc(F)cc1F`, for which the viability is 106% (inactive). On the same count and under the same terms, for `Cc1cccc(-c2nn(C(=S)Nc3ccccc3)cc2-c2ccnc3ccccc23)n1` the value was 97.5% (inactive). As for `COc1ccc2nc3n[nH]c(C)c3c(NCCOCCO)c2c1`, the viability was 97% (inactive). Same read-out and setting: for `CS(=O)(=O)c1ccc(C(=O)Nc2ccc(Cl)c(-c3ccccn3)c2)c(Cl)c1` the value was 106% (inactive). On to `NC(=O)Nc1sc(-c2ccc(F)cc2)cc1C(N)=O`, for which the Potency is 5.9 µM (active). Same read-out and setting: next, `COc1ccc(Cc2nccc3cc(OC)c(OC)cc23)cc1OC`: 11.8 µM (active). For the molecule `COc1cc2c(cc1OC)CN(CCc1ccc(NC(=O)c3cc(OC)c(OC)cc3NC(=O)c3cnc4ccccc4c3)cc1)CC2`, the viability was 119% (inactive).

As for `COc1cc(/C=C(\C#N)C(=O)Nc2nnc(C(F)(F)F)s2)ccc1OCc1ccc(C(F)(F)F)cc1C(F)(F)F`, the viability was 111% (inactive). With `NC(=O)OCC(COC(N)=O)c1ccccc1`, the viability was 119% (inactive). The same measure, in the same setting: next, `CC(=O)SC[C@@H](C)C(=O)N1CCC[C@H]1C(=O)N[C@@H](Cc1ccccc1)C(=O)O`: 115% (inactive); `C=C(C)[C@@H]1CC[C@]2(C)CC[C@]3(C)[C@H](CC[C@@H]4[C@@]5(C)CC[C@H](O)C(C)(C)[C@H]5CC[C@]43C)[C@@H]12`: 117% (inactive); `CC(=O)OC1C(C)OC(Oc2c(-c3ccc(O)cc3)oc3cc(O)cc(O)c3c2=O)C(O)C1OC(C)=O` (stereo not given): 114% (inactive). Consider `CCCOc1ccc(CCc2nc3cc(-c4c(C)noc4C)ccc3n2CCN2CCOCC2)cc1`, for which the Potency is 20.9 µM (active).

With `Cc1cn2cc(C(=O)N(C)CCO)cc(N[C@@H]3CCOc4cccc(C)c43)c2n1`, the viability was 112% (inactive).

Turning to `CN1C(=O)C[C@H](C(=O)N[C@@H](Cc2cnc[nH]2)C(=O)N2CCC[C@@H]2C(N)=O)NC1=O`, the viability is 98.4% (inactive). On to `Nc1cccc(-c2cc3c(Oc4cccc(O)c4)ncnc3[nH]2)c1`, for which the Potency is 20.9 µM (active). On to `O=C(c1ccccc1)c1ccc2n1CCC2C(=O)O` (stereo not given), for which the viability was 104% (inactive).

Turning to `C[C@]12CCC3c4ccc(O)cc4CCC3C1CCC2=O` (stereo not given in full), the viability was 99.9% (inactive). Take `C[C@@H]1COCCN1c1cc(=O)n2c(n1)N(Cc1cncc(Cl)c1)[C@H](C(F)(F)F)CC2`: the viability is 106% (inactive). The same measure, in the same setting: next, `O=C(O)CCNC(=O)c1ccc(N=Nc2ccc(O)c(C(=O)O)c2)cc1`: 118% (inactive); `CCCCCCCCCC(=O)N[C@@H](Cc1c[nH]c2ccccc12)C(=O)N[C@H](CC(N)=O)C(=O)N[C@@H](CC(=O)O)C(=O)N[C@@H]1C(=O)NCC(=O)N[C@@H](CCCN)C(=O)N[C@@H](CC(=O)O)C(=O)N[C@H](C)C(=O)N[C@@H](CC(=O)O)C(=O)NCC(=O)N[C@H](CO)C(=O)N[C@@H]([C@@H](C)CC(=O)O)C(=O)N[C@@H](CC(=O)c2ccccc2N)C(=O)O[C@@H]1C`: 107% (inactive); `Cc1ccnc(NS(=O)(=O)c2ccc(NC(=O)Nc3ccc(S(=O)(=O)Nc4nccc(C)n4)cc3)cc2)n1`: 112% (inactive).
